FLuc modulator: counter-screen for miR-21 project: firefly luciferase inhibitors or activators. P08659. purified FLuc, Km substrates, luminescence inhibition. Potency, µM (series often up to 57.5 µM), inactives show top-dose activity change, negative = inhibition, hits mostly inhibitors. AID 588342. actives 6.9% (n = 360,000);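 note: plate controls were vehicle for no effect and reference inhibitor for full effect; nearly all actives have a fitted effect of over 55% in size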
Target sequence (P08659 whole entry, looked up): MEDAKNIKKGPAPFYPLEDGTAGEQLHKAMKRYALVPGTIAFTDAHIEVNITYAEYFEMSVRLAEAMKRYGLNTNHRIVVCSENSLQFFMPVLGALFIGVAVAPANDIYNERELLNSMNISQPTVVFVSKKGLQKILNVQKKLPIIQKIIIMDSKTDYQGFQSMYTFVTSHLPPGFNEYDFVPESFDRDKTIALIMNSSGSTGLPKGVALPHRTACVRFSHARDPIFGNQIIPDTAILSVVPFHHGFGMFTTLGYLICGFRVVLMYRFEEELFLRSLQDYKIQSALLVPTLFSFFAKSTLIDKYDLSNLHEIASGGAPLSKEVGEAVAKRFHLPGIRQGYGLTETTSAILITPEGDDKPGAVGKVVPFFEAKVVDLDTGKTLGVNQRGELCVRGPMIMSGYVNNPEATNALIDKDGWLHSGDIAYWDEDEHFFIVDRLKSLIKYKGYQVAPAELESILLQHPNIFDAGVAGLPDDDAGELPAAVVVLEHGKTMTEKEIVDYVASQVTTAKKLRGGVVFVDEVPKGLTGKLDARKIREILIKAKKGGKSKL
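Purified P. pyralis luciferase, 10 nM final, with Km-level 10 uM D-luciferin and 10 uM ATP in 50 mM Tris acetate pH 7.5, 10 mM Mg acetate, 0.01% Tween-20, 0.05% BSA; 6-point qHTS titration about 60 µM downward; luminescence read.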
KinaseGlo FLuc: counter-screen: inhibitors of Kinase-Glo firefly luciferase | Q27757 | Kinase-Glo luciferase, ATP luminescence, 8 min | Potency, µM (titrated, usually from 38.3 µM), inactives show at the top dose activity change, negative = inhibition, most hits filed as inhibitors | actives 0.28% (n = 200,000); note: % is set by controls: 0 for no effect and ±100 for the full control effect; nearly all actives have a fitted effect of over 60% in size
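Kinase-Glo luciferase light output from ATP and luciferin was measured with 10 uM ATP, within the enzyme's linear range. Buffer: 50 mM imidazole pH 7.2, 50 mM KCl, 7 mM MgCl2, 0.01% Tween 20, 0.05% BSA; luminescence read after 8 min at ambient temperature.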
SMN2 splice enh: SMN2 splice variant enhancement. HEK293 SMN2-luciferase splicing reporter, luminescence, 30-36 h. Potency, µM (doses to about 46.1 µM), for the others: at the highest dose activity change, positive = activation, most hits filed as activators. actives 2.8% (n = 210,000). AID 1458; note: % of control where 0% means no effect; nearly all actives have a fitted effect of over 55% in size
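HEK293 cells carry an SMN2 minigene-luciferase reporter in which exon 7 inclusion puts luciferase in frame. Cells were seeded at 2000 cells/well, attached for 10-12 hours, then exposed to compounds for 30-36 hours at 37C before ONE-Glo luminescence.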
NPC1 promoter act: activates the NPC1 promoter | Potency, µM (doses to about 9.22 µM), without a hit: at the top dose activation, hits mostly activators | AID 485313 | Huh7 NPC1 promoter luciferase reporter, 24 h | actives 2.4% (n = 320,000); note: % of control where 0% means no effect; nearly all actives have a fitted effect of over 60% in size
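NPC1 promoter–luciferase Huh7 cells; 24 h compound; luminescence.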
Rab9 prom act: activators of Rab9 promoter; Huh7 Rab9 promoter-luciferase reporter, luminescence, 24 h; Potency, µM (highest dose often 9.22 µM), for the others: at the top dose activation, negative = inhibition, usual class: activators; actives 2.8% (n = 320,000); AID 485297; note: % of control where 0% means no effect; nearly all actives have a fitted effect of over 60% in size
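Huh7 cells stably carrying a Rab9 promoter-luciferase reporter, 1500 cells per well in OP-MEM I with 10% FBS, treated with compound 24 hours at 37C. Luciferase activity read by luminescence after 10 minutes with Amplite reagent.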
ELG1 genotoxic: genotoxicity induction in ELG1-luciferase HEK293T cells | HEK293T ELG1-luciferase reporter, luminescence, 16 h | Potency, µM (series often up to 46 µM), without a hit: at the highest dose activity change, positive = activation, most hits filed as activators | actives 1.3% (n = 330,000) | AID 504466; note: % of control where 0% means no effect; nearly all actives have a fitted effect of over 60% in size
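ELG1-luciferase HEK293T cells, 2,000/well; compound pinned in; 16 hr, 37 °C, 5% CO2; ONE-Glo, 30 min RT; luminescence on CCD imager.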
The depositor's hits bear a star; ? = inconclusive; . = no result given; [ ] = another dose, or the depositor's remark. Rows were chosen to be rich in hits. Some 7.3% of all compounds tested hit in one or more screens of this group. Calls come from the whole dose curve; as a rule, active = well fitted curve in the direction sought with a large enough effect; inconclusive = small, poorly fitted or top-dose-only effect, or another doubt; inactive = no such curve, though single readings can be large; an effect the other way counts as inactive or inconclusive. Potency is the fitted concentration of half-maximal effect.

SMILES | FLuc modulator | KinaseGlo FLuc | SMN2 splice enh | NPC1 promoter act | Rab9 prom act | ELG1 genotoxic
CCCCN1CC(c2nc3ccccc3n2CCCCOc2cccc(C)c2C)CC1=O (centres undefined) | -2% | . | . | . | . | .
Nc1nc2ccccc2n1/N=C/c1ccc2c(c1)OCO2 | 11µM* | . | . | 2µM* | 4µM* | ?
O=C(NC(=S)NC(CO)Cc1ccccc1)c1ccc(F)cc1 (centres undefined) | 0% | . | . | 1.3µM* | 4µM* | ?
Cn1nnc(NC(=O)c2ccccc2F)n1 | -2% | -3% | -2% | 7% | 1% | 2%
Fc1cc(F)c2nc(N3CCCCC3)sc2c1 | 15µM* | ? | ? | ? | 27% | ?
Clc1ccsc1-c1ccnc(-n2cccc2)n1 | 17µM* | -1% | 7% | 12% | -2% | 12%
CC(C)c1ccc(/C=C2\SC(=O)N(CC(=O)NCCCn3ccnc3)C2=O)cc1 | 0.6µM* | . | . | ? | 3.5µM* | ?
CCc1nc2ccccc2c(C(=O)Oc2cccc3cccnc23)c1C | 15µM* | -3% | -19% | 7% | 12% | -10%
CC(C)NC(=O)C1CCN(c2nc3ccccc3nc2C(F)(F)F)CC1 | -6% | . | . | . | . | .
Ic1ccc2c(c1)N(c1ccccc1)c1cc(Nc3ccc4nc5ccc(I)cc5[n+](-c5ccccc5)c4c3)ccc1N2 | . | -11%[7.66 µM] | -11%[9.22 µM] | . | . | .
N#C/C(=C(/O)c1ccc(-c2cccc([N+](=O)[O-])c2)o1)c1nc2ccccc2s1 | 3µM* | -1% | 2% | 8% | 17% | -4%
CCOC(=O)/C(C#N)=C/c1c[nH]c2ccccc12 | 19µM* | 3% | 11% | -3% | 25% | 8%
Cc1cccc(N=Nc2c(C)nn(-c3ccccc3)c2N)c1C | 13µM* | 4% | ? | 24% | ? | ?
COc1ccc(CNC(=O)c2ccc3c(c2)CCN3S(=O)(=O)c2ccc(C)cc2)cc1 | -2% | . | -22% | . | . | .
COc1ccc2c(=O)cc(-c3ccccc3F)oc2c1 | 21µM* | . | . | ? | ? | ?
CSc1ccc(/C=C(\C#N)C(=O)NC2CCCCC2)cc1 | 3% | -5% | -7%[1.84 µM] | -2% | -4% | 1%
Cc1cc(C)cc(C(=O)O/N=C(\N)c2ccc(Br)cc2)c1 | -20% | -3% | 15% | ? | ? | 1%
CCN(CC)CCCNc1ccc(-c2nnc(-c3ccc(OCC(C)C)cc3)o2)cn1 | -15% | . | . | -2% | 0% | -8%
CCCCC[C@H](O)/C=C/[C@@H]1[C@H](C/C=C\CCCC(=O)O)[C@@H](O)C[C@H]1O | . | 1% | 17% | . | . | .
CCCCC(CC)CNC(=O)CCCn1c(=O)[nH]c2ccsc2c1=O (centres undefined) | -6% | . | 8% | . | . | .
COC(=O)C(C(=O)OC)[C@@H]1c2ccccc2[C@H]2C(=C[C@@H](C)[C@H]3C(=O)N(c4ccccc4)C(=O)[C@H]32)N1C(=O)OC | . | -2%[7.66 µM] | -11%[9.22 µM] | . | . | .
O=C(Nc1ccc(Br)cn1)c1cccc(C(=O)Nc2ccc(Br)cn2)c1 | 3µM* | . | . | 2µM* | 0.56µM* | 21µM*
O=C(CC(Nc1ccccc1Cl)C(=O)O)c1ccccc1 (centres undefined) | 4.8µM* | -2% | -53% | -2% | 26% | 2.9µM*
Cc1ccc(C)c(N2CCN(C(=O)c3csc4ccccc34)CC2)c1 | 0% | -1% | -14% | -2% | 0% | -1%
CN(C)S(=O)(=O)c1ccc(C(=O)Nc2cccc(C(=O)N3CCOCC3)c2)cc1 | -2% | . | . | 0% | 1% | -3%
SMILES | FLuc modulator | KinaseGlo FLuc | SMN2 splice enh | NPC1 promoter act | Rab9 prom act | ELG1 genotoxic
O=C(CCc1nnc(-c2ccsc2)o1)N1CCc2c(Cl)cccc2C1 | 17µM* | -2% | . | 19% | ? | ?
O=C(Nc1cccs1)Nc1cccnc1Cl | ? | . | . | 1% | -39% | -3%
COc1ccc(-n2c(=O)c3c4c(sc3n(Cc3c(F)cccc3Cl)c2=O)CN(C(C)=O)CC4)cc1OC | -2% | . | . | . | . | .
COc1ccc(C(=O)Nc2cnc3ccccn3c2=O)cc1 | 17µM* | -3% | 18µM* | 2.8µM* | 3.5µM* | ?
Cc1ccc(/C=C/C(=O)NCc2cccs2)o1 | ? | 2% | 13% | 8% | 16% | 6%
COc1ccc(C(=O)COC(=O)CN2C(=O)C3C4C=CC(C4)C3C2=O)cc1 (centres undefined) | 1% | -1% | ? | -2% | -3% | 2%
CCc1nc(OCc2ccco2)c2sc3nc4c(cc3c2n1)COC(C)(C)C4 | -20% | -3% | . | -1% | 0% | -2%
COc1cc(Br)ccc1C1C(C(=O)Nc2ccc(C)cc2C)=C(C)Nc2nnnn21 (centres undefined) | 1% | . | -2% | . | . | .
C=CCNC(=O)c1ccc2nc(-c3ccccc3)c(-c3ccccc3)nc2c1 | -1% | -3% | -9% | -4% | -5% | -6%
O=C(O)c1cc(-c2ccc(Cl)s2)nc2ccccc12 | 15µM* | 3% | ? | 1% | 4% | -2%
CCN(CC)CCNC(=O)c1cn(-c2ccccc2)nc1-c1cccs1 | -15% | 1% | 7% | -1% | -1% | 0%
Cc1cnc(C(=O)Nc2ccc(N3CCCCC3)cc2)cn1 | 7.6µM* | -2% | 11µM* | 3.5µM* | 3.2µM* | ?
O=C(Nc1nccs1)c1ccc(-c2ccc(Cl)cc2)o1 | 0.21µM* | -7% | 11µM* | 1.4µM* | 1µM* | ?
O=C(CSc1nnnn1-c1ccccc1)N1N=CCC1c1ccccc1 (centres undefined) | 15µM* | 0% | 19% | 4% | 14% | 2%
COc1ccc(C(C)(C)C)cc1NC(=O)c1ccc2ncsc2c1 | ? | . | . | 23% | 27% | 21%
Cc1cccc(C(=O)OCC(=O)N2CCCCCC2)c1 | 19µM* | . | . | ? | ? | ?
Cn1cnc2cc(NC(=O)COc3ccccc3)ccc21 | 24µM* | . | . | 12% | 24% | ?
COc1cccc(N2CC(C(=O)Nc3nnc(SCC(=O)Nc4ccc(NC(C)=O)cc4)s3)CC2=O)c1 (centres undefined) | -16% | . | . | 0% | -1% | 2%
COc1cccc(-c2nn(-c3ccccc3)cc2C(=O)NCC(=O)O)c1 | 9.5µM* | 0% | 4% | 1% | -2% | -4%
O=C(NC(=O)c1ccccc1)Nc1ccccn1 | 0.27µM* | . | . | -23% | 1.3µM* | ?
COc1cc2c(cc1NC(=O)c1cccnc1)oc1ccccc12 | 15µM* | -3% | ? | ? | ? | ?
O=[N+]([O-])c1ccccc1N/N=C/c1cccc(O)c1O | 1.5µM* | . | . | 3.5µM* | -8% | 10µM*
Cc1ccc2oc(-c3ccc(NC(=O)c4ccc5c(c4)OCO5)cc3)nc2c1 | ? | 1% | -10% | 2% | 14% | 13%
Cc1ccc(/C=N/NC(=O)Cc2cccn2C)cc1 | ? | . | . | 26% | ? | 16%

Source: PubChem BioAssay
